# Assay results reported in PubChem BioAssay (NCI).
# Compounds without any hit were thinned out: in the full panel of roughly 83,000, 20% have a hit.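 A percent growth of 40 corresponds to 60% growth inhibition; 0 means no net growth; -100 means all cells died. Active threshold: below 10.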 Values without a mark were called inactive. The source made the active and inactive calls.
# Assays:
# Experiment in all cases: NCI-60 one-dose screen, 48 h (100 = growth as untreated, 0 = no growth, -100 = all killed)
# HT29 colon = conditions: 10 µM unless noted
# SNB-75 CNS = conditions: 10 µM unless noted
# SNB-19 CNS = conditions: 10 µM unless noted
# U251 CNS = conditions: 10 µM unless noted
# PC-3 prostate = conditions: 10 µM unless noted
# SK-MEL-5 melanoma = conditions: 10 µM unless noted
# UACC-62 melanoma = conditions: 10 µM unless noted
# LOX IMVI melanoma = conditions: 10 µM unless noted
# SK-MEL-28 melanoma = conditions: 10 µM
# SK-MEL-2 melanoma = conditions: 10 µM unless noted
Structure (SMILES),growth (HT29 colon),growth (SNB-75 CNS),growth (SNB-19 CNS),growth (U251 CNS),growth (PC-3 prostate),growth (SK-MEL-5 melanoma),growth (UACC-62 melanoma),growth (LOX IMVI melanoma),growth (SK-MEL-28 melanoma),growth (SK-MEL-2 melanoma)
OC(c1ccccc1)c1nnc(SCc2ccccc2)n1Cc1ccccc1 (stereo not given),103%,76.3%,79.7%,87.5%,87.6%,96.7%,69.1%,98.7%,100%,84.3%
Oc1c(CN2CCN(c3ccccc3F)CC2)cc(Br)c2cccnc12,-63.1% (active),-92.2% (active),-16.6% (active),-83.5% (active),5.26% (active),-10.3% (active),-42.5% (active),-8.44% (active),-78% (active),-54.3% (active)
Cc1ccc(C)c(-c2csc(Nc3ccc(C)c(C)c3)n2)c1,4.56% (active),34%,84%,8.11% (active),63.9%,-92.3% (active),49.2%,-67.9% (active),-93.3% (active),31.6%
COc1cc(/C=C2\CN(C)C/C(=C\c3cc(CN4CCOCC4)c(O)c(OC)c3)C2=O)cc(CN2CCOCC2)c1O,6.39% (active),26.3%,58.5%,20.7%,60.8%,72.3%,35.8%,11.7%,77.3%,72.2%
COc1ccc(OC)c(/C=C/C(=O)c2c(C)nc3ccccc3c2/C=C/c2ccccc2)c1,37.2%,59.2%,80.9%,54.1%,59.4%,82.9%,50.1%,42.8%,95.1%,72.2%
Nc1nc(N)c2c(n1)NC1(C=C(O)c3ccccc31)C1=C(N2)c2ccccc2C1=O (stereo not given),125%,169%,103%,103%,107%,108%,110%,94.3%,108%,112%
O=C(Nc1ccc(N2CCNCC2)cc1)c1[nH]ncc1Nc1cc(Oc2ccccc2)ncn1,-59.7% (active),49.1%,45.9%,24.4%,-60.3% (active),22.8%,-5.09% (active),-81% (active),46.9%,72.3%
N#Cc1c(N)nc2c(c1N)C(c1ccc(F)cc1)c1ccc(N)cc1O2 (stereo not given),112%,86.6%,127%,102%,106%,96.1%,111%,110%,109%,112%
Cc1ccc(F)cc1NC(=O)c1cc(Cl)ccc1Nc1ccccc1,17.8%,53.6%,59.4%,42.5%,23.2%,70.9%,65.4%,49.4%,89.6%,54.9%
FC(F)(F)c1cccc(CNC2CCN(CCc3ccccc3)CC2)c1,46.9%,71.2%,91.7%,77.4%,25.2%,90%,86.4%,56%,85.1%,91%
O=C(Nc1nc2c(s1)CCc1c-2c(Br)n(Cc2ccccc2)c1Br)c1ccccc1,51.6%,-10.7% (active),65.7%,57.3%,67.3%,41%,62.4%,68.5%,66%,89.4%
O=C(Nc1ccc(N2CCNCC2)cn1)c1[nH]ncc1Nc1ncnc2sccc12,2.95% (active),59.5%,48.7%,-51.1% (active),23.7%,58.2%,74.7%,-75.1% (active),-81.4% (active),85.7%
CC(=O)c1ccc(Cc2ccc(C(C)=O)s2)s1,103%,96.9%,98.8%,98%,93.8%,100%,96.4%,93.7%,112%,98.9%
C#CCn1cc(C=C2C(=O)NC(=O)NC2=O)c2cc(Cl)ccc21,116%,92.9%,78.8%,82.1%,92%,81.9%,65.3%,73.2%,106%,98.1%
COC(=O)c1cc2c(n1Cc1ccccc1)-c1oncc1CCC2,30.9%,67.2%,81.8%,68.6%,77.4%,58.6%,49.7%,67.8%,62.5%,47.7%
O=C1CCC(N2C(=O)c3cccc(NCCCCCCOc4ccc(Nc5nccc(Nc6ccccc6)n5)cc4)c3C2=O)C(=O)N1 (stereo not given),88.1%,89%,86.3%,83.3%,73.4%,7.47% (active),71.3%,88.1%,82.9%,82.5%
CCOc1ccccc1CN1CCc2nc3cc(C(C)(C)C)[nH]n3c(=O)c2C1,94.8%,105%,94.8%,104%,109%,101%,102%,96.7%,112%,98.3%
COc1cc(NC(=O)CCSc2nc3ccccc3c(=O)n2Cc2ccccc2)cc(OC)c1OC,97.1%,55.7%,84.9%,91.6%,66.9%,87.4%,64.8%,82%,102%,84.4%
CNCCNc1nc2ccccc2c2c(=O)c3cc(OC)ccc3sc12,-33.3% (active),43.1%,57.6%,-19.6% (active),14%,76.4%,7.43% (active),-87.8% (active),74.6%,75.2%
NC(CCl)=NCCC[C@H](N)C(=O)O,105%,89.6%,97.3%,97.4%,76%,93.1%,91.5%,96.3%,107%,93.3%
COc1ccc(/C=C/C(=O)c2c(C)nc3ccccc3c2/C=C/c2ccccc2)c(OC)c1,62.9%,81.5%,92.9%,90%,75.9%,85.7%,62.1%,83.8%,108%,95.9%
CN(C)CCCNCc1ccc(-c2ccc(F)c(Cl)c2)o1,-30.6% (active),40.5%,73.6%,-29.8% (active),38.7%,6.38% (active),20.1%,-90.1% (active),-86.9% (active),-14.8% (active)
Cc1cccc2c(=O)c3c(sc12)c(NCCCNCCO)nc1ccccc13,-24.1% (active),23.8%,64.7%,28.7%,43.6%,59%,60.2%,-88.2% (active),32.9%,91.2%
Clc1ccc(COc2ccc(Nc3ncnc4onc(-c5ccccc5)c34)cc2)cc1,92.2%,67.8%,91.6%,94%,67%,83%,64.2%,86.7%,92.1%,101%
CCOC(=O)C1(Cc2ccccc2)CCN(Cc2cccc(OC)c2O)CC1,22.2%,37.7%,14.9%,3.94% (active),25%,-33.4% (active),-7.92% (active),5.51% (active),38%,9.33% (active)
